Structures can show the parent of a compound that is named as a salt.

In this assay the test system is Saccharomyces cerevisiae BY4741 SeMeCo community. The assay is described as follows: z-score of subpopulation abundance vs DMSO median, subpopulation auxotrophic for HU; higher = larger share of this subpopulation than in DMSO controls. The conditions noted are these: 10 µM; 24 h; SM minimal medium; subpopulation (auxotrophy): HU. In short, it runs like this:
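Subpopulation abundance was reported as a z-score against the median of vehicle wells. The Saccharomyces cerevisiae BY4741 community, carrying four plasmids that each restored one auxotrophy and encoded a distinct fluorescent protein, was grown 24 h in minimal SM medium in 384-well plates holding library drugs at 10 µM final. Cells were paraformaldehyde-fixed and imaged by automated confocal microscopy, with single-auxotroph fluorescent strains used for thresholds and autofluorescence correction.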
For the compound `CN(C)[C@@H](CCOc1cccc2ccccc12)c1ccccc1` [Dapoxetine HCl], the “z-score of subpopulation abundance” value is -0.49. With `CC1(C)S[C@@H]2[C@H](NC(=O)Cc3ccccc3)C(=O)N2[C@H]1C(=O)O.CCN(CC)CCOC(=O)c1ccc(N)cc1` [Penicillin G Procaine], the “z-score of subpopulation abundance” value turned out to be 0.54. Regarding `CC(=O)Oc1ccccc1C(=O)O` [Aspirin], the “z-score of subpopulation abundance” value was -0.71.

For the compound `Nc1ccc(S(=O)(=O)Nc2ccnn2-c2ccccc2)cc1` [Sulfaphenazole], the “z-score of subpopulation abundance” value is -0.47. As for `C[C@@H]1CC(=O)NN=C1c1ccc(NN=C(C#N)C#N)cc1` [Levosimendan], the “z-score of subpopulation abundance” value was 0.25. Turning to `CCN1CCC[C@H]1CNC(=O)c1cc(S(N)(=O)=O)ccc1OC` [Levosulpiride], the “z-score of subpopulation abundance” value is -0.27. To `CN1CCN(CCCN2c3ccccc3Sc3ccc(C(F)(F)F)cc32)CC1` [Trifluoperazine 2HCl] belongs 0.54; to `COc1ccc2c(c1)c(CC(=O)OCC(=O)O)c(C)n2C(=O)c1ccc(Cl)cc1` [Acemetacin], 0.77; to `CC[C@H]1OC(=O)[C@H](C)[C@@H](O[C@H]2C[C@@](C)(OC)[C@@H](O)[C@H](C)O2)[C@H](C)[C@@H](O[C@@H]2O[C@H](C)C[C@H](N(C)C)[C@H]2O)[C@](C)(O)C[C@@H](C)CN(C)[C@H](C)[C@@H](O)[C@]1(C)O` [Azithromycin], 0.02.

Consider `Clc1ccccc1C(c1ccccc1)(c1ccccc1)n1ccnc1` [Clotrimazole], for which the “z-score of subpopulation abundance” value came out at 6.35. On to `CO/N=C(\C(=O)N[C@@H]1C(=O)N2C(C(=O)O)=C(CSc3nc(=O)c(O)nn3C)CS[C@H]12)c1csc(N)n1` [Ceftriaxone Sodium Trihydrate], for which the “z-score of subpopulation abundance” value is 0.14. Consider `C[C@H](NCc1ccc(OCc2cccc(F)c2)cc1)C(N)=O` [Safinamide], for which the “z-score of subpopulation abundance” value was 1.16.

For the compound `C[C@@H](O)[C@H]1C(=O)N2C(C(=O)O)=C([C@H]3CCCO3)S[C@H]12` [Faropenem Sodium], the “z-score of subpopulation abundance” value stood at 0.81. Consider `O=C1CCc2cc(OCCCCc3nnnn3C3CCCCC3)ccc2N1` [Cilostazol], for which the “z-score of subpopulation abundance” value was -0.16. To `COc1cc(NS(=O)(=O)c2ccc(N)cc2)ncn1` [Sulfamonomethoxine] belongs 0.5. To `Nc1nc2ccc(OC(F)(F)F)cc2s1` [Riluzole] belongs -1.39; to `NC(=O)N1c2ccccc2CC(=O)c2ccccc21` [Oxcarbazepine], 0.16. Turning to `CCCCC(F)(F)[C@@]1(O)CC[C@H]2[C@@H](CC(=O)[C@@H]2CCCCCCC(=O)O)O1` [Lubiprostone], the “z-score of subpopulation abundance” value is -0.05. The same measure for `CCCCCc1ccc(C)cc1O` [Amylmetacresol]: -0.1. In the case of `O=C(O)CCC(=O)Nc1ccc(S(=O)(=O)Nc2nccs2)cc1` [Succinylsulfathiazole], the “z-score of subpopulation abundance” value is -0.31. To `N[C@@H]1CONC1=O` [D-Cycloserine] belongs -0.43.

Take `COc1ccc2cc(C(=O)O)ccc2c1` [6-Methoxy-2-naphthoic acid]: the “z-score of subpopulation abundance” value is -0.63. To `CCC(=O)c1c(O)cc(O)cc1O` [Flopropione] belongs 1.06. To `Oc1c(Cl)cc(Cl)c(Cl)c1Cc1c(O)c(Cl)cc(Cl)c1Cl` [Hexachlorophene] belongs 4.22; to `CCCCCCCCc1ccc(CCC(N)(CO)CO)cc1` [Fingolimod], -0.71.

Take `CC1(C)S[C@@H]2[C@H](NC(=O)[C@H](N)c3ccc(O)cc3)C(=O)N2[C@H]1C(=O)O` [Amoxicillin]: the “z-score of subpopulation abundance” value came out at 0.65. Consider `CCCc1nc(C)c2c(=O)nc(-c3cc(S(=O)(=O)N4CCN(CC)CC4)ccc3OCC)[nH]n12` [Vardenafil HCl Trihydrate], for which the “z-score of subpopulation abundance” value was found to be 1.92. The same measure for `CC[C@@]1(O)C(=O)OCc2c1cc1n(c2=O)Cc2cc3c(CN(C)C)c(O)ccc3nc2-1` [Topotecan HCl]: -2.17; for `CCC(C)(C)C(=O)O[C@H]1C[C@@H](C)C=C2C=C[C@H](C)[C@H](CC[C@@H]3C[C@@H](O)CC(=O)O3)[C@H]21` [Simvastatin]: 1.53; for `COCCCN1CCC(NC(=O)c2cc(Cl)c(N)c3c2OCC3)CC1` [Prucalopride]: 0.16. Regarding `CO/N=C(\C(=O)N[C@@H]1C(=O)N2C(C(=O)O)=C(CSc3nc(C)c(CC(=O)O)s3)CS[C@H]12)c1csc(N)n1` [Cefodizime Sodium], the “z-score of subpopulation abundance” value was 0.66.

In the case of `CNCC[C@H](Oc1cccc2ccccc12)c1cccs1` [Duloxetine], the “z-score of subpopulation abundance” value was -0.4.

With `C1N2CN3CN1CN(C2)C3` [Methenamine], the “z-score of subpopulation abundance” value was 0.2.

Turning to `O=C(Nc1cccc(C2=NCCN2)c1)Nc1cccc(C2=NCCN2)c1` [Imidocarb dipropionate], the “z-score of subpopulation abundance” value turned out to be 0.05. Regarding `C[C@H]1c2cccc(O)c2C(O)=C2C(=O)[C@]3(O)C(O)=C(C(N)=O)C(=O)[C@@H](N(C)C)[C@@H]3[C@@H](O)[C@@H]21` [Doxycycline], the “z-score of subpopulation abundance” value is -1.25.

As for `CCc1c2c(nc3ccc(OC(=O)N4CCC(N5CCCCC5)CC4)cc13)-c1cc3c(c(=O)n1C2)COC(=O)[C@]3(O)CC` [Irinotecan HCl Trihydrate], the “z-score of subpopulation abundance” value was -0.6.

Regarding `C/C=C\c1ccc(O)c(OC)c1` [Isoeugenol], the “z-score of subpopulation abundance” value is -0.46.

For the origin of these results see the supplement of paper PMC8975748.
